In PubChem BioAssay AID1745853 (National Center for Advancing Translational Sciences (NCATS), 2022) one finds activity change, negative = inhibition data, which are given here for 24 compounds.

Assay in all cases: Primary Screen for Target Class Profiling of Small Molecule Inhibitors of Methyltransferases
The target in test [1] is Catechol O-methyltransferase (Homo sapiens) (UniProt P21964). The settings on record: purified enzyme, MTase-Glo SAH luminescence; activity change, negative = inhibition: at 40 µM, stronger effect = lower value; outcome: 40 uM. The essentials:
(§1)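 Each enzyme was reacted with SAM and its substrate, with compounds tested once at 40 uM; SAH formed was read by MTase-Glo luminescence.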

The target in test [2] is Glycine N-methyltransferase (Homo sapiens) (UniProt Q14749). The settings on record: purified enzyme, MTase-Glo SAH luminescence; measured here: GNMT inhibition; at 40 µM; stronger effect = lower value. Put shortly:
as §1

The target in test [3] is Guanidinoacetate N-methyltransferase (Homo sapiens) (UniProt Q14353). The settings on record: purified enzyme, MTase-Glo SAH luminescence; measured here: GAMT inhibition; at 40 µM; stronger effect = lower value. The essentials: as §1
Test [4] deals with Histamine N-methyltransferase (Homo sapiens) (UniProt P50135). The settings on record: purified enzyme, MTase-Glo SAH luminescence; measured here: HNMT inhibition; at 40 µM; stronger effect = lower value. Put shortly: as §1
The target in test [5] is Nicotinamide N-methyltransferase (Homo sapiens) (UniProt P40261). The settings on record: purified enzyme, MTase-Glo SAH luminescence; measured here: NNMT inhibition; at 40 µM; stronger effect = lower value. The essentials: as §1
Test [6] concerns the target Phenylethanolamine N-methyltransferase (Homo sapiens) (UniProt P11086). The settings on record: purified enzyme, MTase-Glo SAH luminescence; measured here: PNMT inhibition; at 40 µM; stronger effect = lower value. The essentials:
as §1

Several values for one entry are separate records, joined by “and”; a condition that tells them apart may be missing. Identical values can stand only once. In all, about 25,000 compounds went through this assay and about 970 (3.9%) were called active. Not shown: some 8% with an inconclusive outcome. No rule for the calls is given here. The list comes from a sample in which actives are over-represented; it also holds similar structures and randomly drawn compounds. Some compounds were tested as several samples or in several runs, with calls that do not always agree.
% is scaled to controls: 0 for no effect and ±100 for the full control effect.

Chain of Catechol O-methyltransferase (Homo sapiens) (P21964 whole entry, looked up): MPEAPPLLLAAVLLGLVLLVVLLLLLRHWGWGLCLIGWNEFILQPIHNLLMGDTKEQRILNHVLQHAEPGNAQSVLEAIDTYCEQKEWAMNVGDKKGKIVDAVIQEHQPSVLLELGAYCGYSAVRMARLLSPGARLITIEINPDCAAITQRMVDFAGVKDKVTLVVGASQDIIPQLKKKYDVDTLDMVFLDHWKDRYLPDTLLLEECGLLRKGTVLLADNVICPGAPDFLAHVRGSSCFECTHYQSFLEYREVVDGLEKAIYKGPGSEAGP
Chain of Nicotinamide N-methyltransferase (Homo sapiens) (P40261 whole entry, looked up): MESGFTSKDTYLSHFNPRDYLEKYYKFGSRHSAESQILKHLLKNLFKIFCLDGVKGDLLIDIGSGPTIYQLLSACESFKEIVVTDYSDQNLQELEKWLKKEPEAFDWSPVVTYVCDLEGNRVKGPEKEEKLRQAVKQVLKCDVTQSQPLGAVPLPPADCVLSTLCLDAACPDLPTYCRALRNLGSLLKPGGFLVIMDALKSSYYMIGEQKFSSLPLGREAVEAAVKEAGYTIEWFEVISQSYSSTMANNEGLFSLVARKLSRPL
Chain of Histamine N-methyltransferase (Homo sapiens) (P50135 whole entry, looked up): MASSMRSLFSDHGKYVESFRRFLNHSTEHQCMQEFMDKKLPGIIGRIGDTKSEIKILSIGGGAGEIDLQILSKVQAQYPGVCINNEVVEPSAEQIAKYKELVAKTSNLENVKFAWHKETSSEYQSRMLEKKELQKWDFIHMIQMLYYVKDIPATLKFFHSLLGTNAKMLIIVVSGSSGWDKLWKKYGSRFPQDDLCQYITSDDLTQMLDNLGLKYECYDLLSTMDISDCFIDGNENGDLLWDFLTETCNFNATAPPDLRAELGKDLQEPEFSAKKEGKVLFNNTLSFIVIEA
Chain of Phenylethanolamine N-methyltransferase (Homo sapiens) (P11086 whole entry, looked up): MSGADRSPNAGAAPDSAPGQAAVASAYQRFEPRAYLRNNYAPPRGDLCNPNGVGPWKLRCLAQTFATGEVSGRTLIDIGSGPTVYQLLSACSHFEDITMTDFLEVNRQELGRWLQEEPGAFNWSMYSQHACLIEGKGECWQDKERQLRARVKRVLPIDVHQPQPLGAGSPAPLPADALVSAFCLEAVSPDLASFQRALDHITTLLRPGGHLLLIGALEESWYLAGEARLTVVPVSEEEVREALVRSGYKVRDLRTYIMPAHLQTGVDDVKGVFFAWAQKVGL
Chain of Glycine N-methyltransferase (Homo sapiens) (Q14749 whole entry, looked up): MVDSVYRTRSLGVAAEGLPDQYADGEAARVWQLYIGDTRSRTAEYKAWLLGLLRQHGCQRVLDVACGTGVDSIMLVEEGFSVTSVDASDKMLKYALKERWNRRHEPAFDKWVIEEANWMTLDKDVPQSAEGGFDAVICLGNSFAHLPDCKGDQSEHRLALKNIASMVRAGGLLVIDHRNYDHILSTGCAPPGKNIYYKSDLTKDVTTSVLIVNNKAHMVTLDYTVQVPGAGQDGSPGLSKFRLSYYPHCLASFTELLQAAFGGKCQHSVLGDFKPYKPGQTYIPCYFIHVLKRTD

In the case of `CCCN1C(=O)c2c(C(=O)NCc3ccc(OC(C)C)cc3)ncn2CC1(C)C(=O)NCc1ccccc1` (centres undefined), the activity change, negative = inhibition in test [1] is 7.93% (inactive); in test [2], 0.786%; in test [3], 0%; in test [4], 10.9%; in test [5], 0.527%; in test [6], 8.93%.
`COc1c2c(c(C)c3c1C(=O)OC3)OC1(C)CC(O)C34OC(O)(CCC3(C)C1C2)OC4(C)C` (centres undefined): the activity change, negative = inhibition is -2.85% (inactive) in test [1]; -1.14% in test [2]; -7.45% in test [3]; -0.188% in test [4]; -20.3% in test [5]; -0.001% in test [6].
Take `CNC(=O)[C@@H]1CN(C(=O)c2ccc(OC)cc2C)C[C@H]1COC`: the activity change, negative = inhibition was -1.84% (inactive) in test [1]; -2.55% in test [2]; -4.79% in test [3]; -1.32% in test [4]; -3.85% in test [5]; -0.512% in test [6].
Regarding `O=C(c1ccc(C(F)(F)F)cc1)N1CCC2(COc3ccncc3[S+](=O)([O-])N2)C1` (centres undefined), the activity change, negative = inhibition in test [1] is -0.613% (inactive); in test [2] it was -4.6%; in test [3], -3.02%; in test [4] it was -0.962%; in test [5], -5.7%; in test [6], -0.429%.
Regarding `CCn1c(=O)n(CC)c2cc(S(=O)(=O)Nc3ccc(Br)c(C)c3)c(Cl)cc21`, the activity change, negative = inhibition was -4.03% (inactive) in test [1]; -3.14% in test [2]; 3.91% in test [3]; -0.387% in test [4]; -1.18% in test [5]; -4.27% in test [6].
With `O=C(N[C@@H]1CN(C2CCOCC2)CC[C@@H]1CO)c1ccccc1`, the activity change, negative = inhibition in test [1] was -14.8% (inactive); in test [2], -7.11%; in test [3], -12.7%; in test [4], -6.52%; in test [5], -17.2%; in test [6], -14.2%.
As for `CN1C(=O)c2cc(C(=O)N3CCN(Cc4ccccc4)CC3)nn2CC1(C)C(=O)NCc1ccccc1` (centres undefined), the activity change, negative = inhibition was 1.23% (inactive) in test [1]; 5.09% in test [2]; 0.749% in test [3]; 4.84% in test [4]; 6.08% in test [5]; -8.04% in test [6].
For `O=C(N[C@@H]1CN(c2ccncn2)C[C@H]1CO)C1CCCC1`, the activity change, negative = inhibition in test [1] was -2.82% (inactive); in test [2], -3.56%; in test [3], -4.46%; in test [4] it was -1.77%; in test [5], -6.98%; in test [6] it was -3.66%.
For `CN(C)c1cc2c(Nc3ccc4c(cnn4Cc4ccccc4)c3)ncnc2cn1`, the activity change, negative = inhibition in test [1] is -13.2% (active) and -7.52% (inactive); in test [2] it was -7.53% and -14.5%; in test [3], 10.1% and 6.13%; in test [4], 1.63% and -3.02%; in test [5], -17% and -13.5%; in test [6], -62.6% and -40%.
For the compound `CC1(C)CC[C@]2(C(=O)O[C@@H]3O[C@H](CO)[C@@H](O)[C@H](O)[C@H]3O)CC[C@]3(C)C(=CCC4[C@@]5(C)CC[C@H](O[C@@H]6O[C@H](C(=O)O)[C@@H](O)[C@H](O)[C@H]6OC6OC(CO)C(O)C(O)C6O)C(C)(C)C5CC[C@]43C)[C@@H]2C1` (some centres undefined), the activity change, negative = inhibition was -21.1% (inactive) in test [1]; 2.46% in test [2]; 8.94% in test [3]; 8.45% in test [4]; -9.17% in test [5]; 7.25% in test [6].
On to `CN1C(=O)c2cc(C(=O)NCCc3cccs3)nn2CC1(C)C(=O)NCc1ccc(F)cc1` (centres undefined), for which the activity change, negative = inhibition is 1.71% (inactive) in test [1]; 3.48% in test [2]; 0% in test [3]; -2.18% in test [4]; 9.12% in test [5]; 3.02% in test [6].
For `CCCS(=O)(=O)N1CCCC(OCc2noc(C3CCOCC3)n2)C1` (centres undefined), the activity change, negative = inhibition in test [1] was -3.2% (inactive); in test [2], -4.75%; in test [3], -6.9%; in test [4] it was -3.01%; in test [5] it was -9.35%; in test [6] it was -7.82%.
Turning to `O=C(NCC1CCCCC1)c1cc(-c2cc(Cl)cc(Cl)c2)c2nncn2n1`, the activity change, negative = inhibition in test [1] is -5.12% (inactive); in test [2], -8.77%; in test [3], -5.46%; in test [4], -7.54%; in test [5] it was -13.3%; in test [6] it was -2.36%.
As for `CC1CCCC(NC(=O)C2(C)Cn3c(nc4ccccc43)C(=O)N2Cc2ccc(Cl)cc2)C1C` (centres undefined), the activity change, negative = inhibition in test [1] is 1.59% (inactive); in test [2] it was -0.93%; in test [3], 1.75%; in test [4], 0.57%; in test [5], 2.43%; in test [6] it was -2.27%.
Consider `Cc1cc2c(cc3n2CC(C)(C(=O)NC2CCCCCC2)N(Cc2cccs2)C3=O)o1` (centres undefined), for which the activity change, negative = inhibition is -1.18% (inactive) in test [1]; -9.3% in test [2]; 4.66% in test [3]; -6.23% in test [4]; -21% in test [5]; -2.94% in test [6].
Take `COc1ccc(-c2nc3ccncc3[nH]2)cc1`: the activity change, negative = inhibition in test [1] was -149% (active); in test [2], -99.2%; in test [3] it was -103%; in test [4] it was -91.6%; in test [5], -110%; in test [6], -145%.
Regarding `COC[C@H]1NC(=O)CC[C@H]1C(=O)N1CCN(c2cccc(C)c2)CC1`, the activity change, negative = inhibition in test [1] was -9.6% (inactive); in test [2], -5.9%; in test [3] it was -7.51%; in test [4] it was -3.65%; in test [5], -13.6%; in test [6], -21.5%.
Take `O=C(O)C1=NOC2CN([S+](=O)([O-])c3cc(C(F)(F)F)cc(C(F)(F)F)c3)CC12` (centres undefined): the activity change, negative = inhibition in test [1] is 0.473% (inactive); in test [2], 0.245%; in test [3], -0.074%; in test [4], 1.51%; in test [5], -7.33%; in test [6], -0.67%.
Take `CCn1ccnc1CN(C)C(=O)c1cc(COc2ccccc2F)[nH]n1`: the activity change, negative = inhibition in test [1] was 4.03% (inactive); in test [2], -2.18%; in test [3] it was -0.135%; in test [4], -1.52%; in test [5], -4%; in test [6] it was -1.63%.
On to `NC(=O)c1cnc(NCCc2ccc(O)c(Cl)c2)nc1NCc1ccccc1`, for which the activity change, negative = inhibition is -21.7% (active) in test [1]; -31.8% in test [2]; -12.1% in test [3]; -36% in test [4]; -88.5% in test [5]; -23.4% in test [6].
With `O=C(CCn1ccc2cc(S(=O)(=O)N3CCCC3)ccc21)NCc1cccc(Cl)c1`, the activity change, negative = inhibition is -5.13% (inactive) in test [1]; -5.66% in test [2]; 0% in test [3]; -0.957% in test [4]; -15.3% in test [5]; -7.6% in test [6].
Regarding `FC(F)(F)c1cccc(C2=NOC3(CCCN(CC4CCCCC4)C3)C2)c1` (centres undefined), the activity change, negative = inhibition in test [1] was -1.26% (inactive); in test [2], -2.05%; in test [3] it was 2.98%; in test [4], 1.38%; in test [5], -6.62%; in test [6], 6.26%.
As for `CC1=C[C@@H](CNS(=O)(=O)c2cccc(C#N)c2)[C@H](C(C)C)C[C@H]1CC(=O)N(C)Cc1cccnc1`, the activity change, negative = inhibition in test [1] is -5.31% (inactive); in test [2] it was -4.49%; in test [3], -3.45%; in test [4] it was -4.55%; in test [5], -23.9%; in test [6] it was -6.65%.
`COc1ccc(OC)c(CCNC(=O)CCn2ccc3cc(S(=O)(=O)N4CCCC4)ccc32)c1`: the activity change, negative = inhibition in test [1] is 1.88% (inactive); in test [2] it was 1.91%; in test [3], 4.56%; in test [4], 3.65%; in test [5] it was -0.408%; in test [6], 0.497%.
